Inconclusive results are not listed. Where a call stands in place of a potency, no number is given. The source made the active and inactive calls. Calls follow the shape of the dose curve; as a rule, active = well fitted cell-killing curve with a large enough effect; inconclusive = small, poorly fitted or top-dose-only effect; inactive = flat fitted curve, though single readings scatter.
experiment: qHTS of pediatric cancer cell lines to identify multiple opportunities for drug repurposing: Primary screen for DAOY cells (AID 1347090); details: DAOY medulloblastoma viability, CellTiter-Glo luminescence, 48 h; series mostly up to 46 µM; also: nearly all actives have a fitted effect of over 55% in size
Source text: Drug repurposing or repositioning has been offered as a strategy for drug development in oncology programs. This approach has special potential for childhood cancers and other rare or orphan diseases, where the expected return on new drug development has been a disincentive to pharmaceuticals.
In this project we exploit the poly-pharmacology of drugs to discover new indications via phenotypic screening of a panel of 19 well-characterized cell lines derived from solid tumors seen in children and adolescents. The goal is to identify approved drugs with previously unrecognized anticancer properties that has the potential to reveal new mechanisms and biological processes involved in carcinogenesis or drug resistance. We employed a titration-based paradigm (quantitative high-throughput screening or qHTS), where all compounds were tested at multiple concentrations for their effect on cell viability. Concentration-response curves (CRCs) were derived directly from the primary screen, and both potency and efficacy values were used to identify compounds with robust bioactivity profiles. We screened the NIH Chemical Genomics Center (NCGC) Pharmaceutical Collection (NPC) and Mechanism Interrogation Plate (MIPE) small molecule collections of approved and investigational compounds against these cell lines; and measured metabolically active cells after 48 hours of compound treatment as a proxy for cell viability.
Assay Submitter: Nathalia J. Martinez, National Center for Advancing Translational Sciences, National Institutes of Health, Rockville, MD, USA; email: natalia.martinez@nih.gov
[1] Shen, M et al. Quantitative high-throughput phenotypic screening of pediatric cancer cell lines identifies multiple opportunities for drug repurposing. Oncotarget 2017 Dec 19;9(4):4758-4772. PMID 29435139.
The cells were obtained from University of North Carolina (UNC), Pediatric Preclinical Testing Program (PPT), and Coriell Institute (CI).
qHTS cell viability assay:
Cells were assayed in growth media at a density of 500-1,000 cells/well. Five microliters of cells were dispensed into 1,536-well, white, solid-bottom, TC-treated plates (Greiner Bio One) using a multidrop dispenser and incubated at 37 degrees C, 5% CO2, under a humidified atmosphere for 5 hours. Twenty-three nanoliters of compounds and controls (neutral control DMSO or positive control bortezomib at final concentration of 2.3 µM) were subsequently transferred by Kalypsys pintool. For primary screens, the MIPE collection was tested at 11-point dilutions (final concentrations range from 0.78 nM to 46 µM) and the NPC collection at 8-point dilutions (final concentrations range from 0.59 nM to 46 µM). Compounds tested in follow-up screens were assayed at 11-point dilutions. Cells were incubated for 48 hours, followed by addition of 3 uL of CellTiter-Glo (Promega). After a 15 min incubation at room temperature, samples were analyzed for luminescence intensity using a ViewLux High-throughput CCD imager equipped with clear filters.
Potency is read from the fitted curve at half-maximal effect.

Structure (SMILES) | Potency
CN1C[C@@H](NS(=O)(=O)N(C)C)C[C@@H]2c3cccc4c3c(cn4C)C[C@H]21 | inactive
C[N+]1(C)[C@@H]2CC[C@H]1CC(OC(=O)C(CO)c1ccccc1)C2 (stereo not given in full) | inactive
CCCCC1C(=O)NC(=O)N(C2CCCCC2)C1=O (stereo not given) | inactive
CCO[C@H]1O[C@@H]2OC3(C)CC[C@H]4[C@H](C)CC[C@@H]([C@H]1C)[C@@]24OO3 | inactive
NCc1cccnc1 | inactive
C[C@H]1C(=O)O[C@@H]2CCN3CC=C(COC(=O)[C@](C)(O)[C@]1(C)O)[C@H]23 | inactive
O=C(NC(=O)c1c(F)cccc1F)Nc1cc(Cl)c(OC(F)(F)C(F)C(F)(F)F)cc1Cl (stereo not given) | inactive
CCC(=O)O[C@H]1CC[C@H]2[C@@H]3CCC4=CC(=O)CC[C@]4(C)[C@H]3CC[C@]12C | inactive
CCCN(CCC)CCc1c[nH]c2ccccc12 | inactive
CCC(=O)OC1(c2ccccc2)CCN(C)CC1 | inactive
C[C@]12Cc3nonc3C[C@@H]1CC[C@@H]1[C@@H]2CC[C@@]2(C)[C@H]1CC[C@]2(C)O | inactive
CCN(CC)CCOC(=O)C(C)(c1ccccc1)c1ccccc1 | inactive
COC(=O)C1=CCCN(C)C1 | inactive
O=C(N[C@H]1N=C(c2ccccc2F)c2cccc3c2N(CC3)C1=O)c1cc2ccccc2[nH]1 | inactive
O=C(CCCCl)c1ccc(F)cc1 | inactive
COc1ccc(CN2CCNCC2)c(OC)c1OC | inactive
CN1CCc2cc(Cl)c(O)cc2[C@H]2c3ccccc3CC[C@@H]21 | inactive
CC[C@H]1C[C@@H]2C[C@H]3c4[nH]c5ccc(OC)cc5c4CCN(C2)[C@@H]13 | 37.8 µM (active)
C[C@]12C=CC(=O)C=C1CC[C@@H]1[C@@H]2CC[C@@]2(C)[C@H]1CC[C@]2(C)O | inactive
CC(C)NCC(O)c1ccc(N)c(C#N)c1 (stereo not given) | inactive

Structure (SMILES) | Potency
C[C@]12CC[C@H]3[C@@H](CCC4=CC(=O)CC[C@@]43C)[C@@H]1CC[C@@H]2C(=O)O | inactive
ClC1=C(Cl)C2(Cl)C(CBr)CC1(Cl)C2(Cl)Cl (stereo not given) | inactive
ClCCCN1CCN(c2cccc(Cl)c2)CC1 | inactive
CC(C)=CCN1CC[C@@]2(C)c3cc(O)ccc3C[C@@H]1[C@@H]2C | inactive
CCN(Cc1ccc(Cl)nc1)/C(=C/[N+](=O)[O-])NC | inactive
COc1cc(N)c(Cl)cc1C(=O)NC1CN2CCC1CC2 (stereo not given) | inactive
Clc1ccc(C(OCCN2CCCCC2)c2ccccc2)cc1 (stereo not given) | inactive
CCOP(=S)(OCC)O/N=C(\C#N)c1ccccc1 | inactive
ClCc1cccc(Cl)c1 | inactive
O=c1[nH]c2cc(Cl)ccc2n1C1CCNCC1 | inactive
NC(=O)CN1CCCC1=O | inactive
CN(C)C(=O)Oc1cc(OC(=O)N(C)C)cc(C(O)CNC(C)(C)C)c1 (stereo not given) | inactive
OC(c1ccccc1)(c1ccccc1)C1CCNCC1 | inactive
CC1N=C(N)OC1c1ccccc1 (stereo not given) | inactive
CCOC(C(=O)OCCN(C)C)(c1ccccc1)c1ccccc1 | inactive
Oc1ccc2[nH]cc(CCCCN3CC=C(c4ccccc4)CC3)c2c1 | inactive
Cc1nnc2n1-c1sc(CCC(=O)N3CCOCC3)cc1C(c1ccccc1Cl)=NC2 | inactive
CCc1cc(OC)c(C[C@H](C)N)cc1OC | inactive
CCCCCCCCCCCC[N+](C)(C)CCOc1ccccc1 | 26.6 µM (active)
COCC(=O)N(c1c(C)cccc1C)C(C)C(=O)OC (stereo not given) | inactive
